Screens deposited in PubChem by several laboratories.
Rows were chosen to be rich in hits. Some 3.1% of all compounds tested hit in one or more screens of this group.
LGR2 antag: Drosophila LGR2 receptor signaling inhibition; 380,000 tested, 0.35% active; inhibition, % at 9.99 µM; AID 720647; HEK293 LGR2, CRE-luciferase, bursicon-stimulated, 4 h;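 active = drop in luminescence signal, shown as inhibition above about 50% in the replicate tests, limit read from the data, passing the limit was not always enough; inconclusive = probably only some replicates passing the limit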;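 also: agonist challenge used bursicon conditioned medium at about half maximal strength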
LMP1 NFkB inh: Epstein-Barr LMP1 NF-kappaB reporter inhibition; LMP1-induced NF-kappaB luciferase reporter cells, luminescence; inhibition, % at 12.5 µM; 350,000 tested, 0.69% active; in the data active = inhibition above about 41%; inconclusive = no clear call, values can overlap the other calls
EWS-Fli inh: blocks EWS/Fli oncoprotein-driven transcription; A673 NR0B1-luciferase reporter, viability-normalised; 350,000 tested, 0.67% active; inhibition, % at 12.6 µM;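 active = mean inhibition of at least 50% after viability correction, with every replicate also passing that limit; inconclusive = mean reaches 50% but only one of two replicates passes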;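 also: firefly luciferase signal divided by Alamar Blue viability fluorescence both relative to DMSO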
TROY signal inh: TROY signaling inhibition. Q293 LMP1-TROYcd NF-kB luciferase reporter, 4 h. 360,000 tested, 0.98% active. AID 1347056. inhibition, % at 10 µM;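 active = compounds whose plate-normalised and pattern-corrected inhibition of the luciferase reporter signal at the single screening dose is 50% or more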
PAX8 reporter: PAX8 transcriptional activity inhibition. inhibition, % at 12.6 µM. RMG-I TPO-luciferase reporter, SteadyGlo, 24 h. 360,000 tested, 1.2% active;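 active = mean replicate inhibition at least 60% with every replicate also reaching 60%; inconclusive = only one of the two criteria is met; inactive = mean below 60% and not all replicates reaching 60%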;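 also: luciferase light reporting Pax8 driven TPO promoter activity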
TWEAK-Fn14 inh: blocks TWEAK-Fn14 interaction in a reporter cell assay | TWEAK-stimulated Fn14 reporter cells, luciferase luminescence, 8 h | inhibition, % at 10 µM | 360,000 tested, 2% active | AID 1159606; in the data active = inhibition above about 50%
Hits are given with their value; . = inactive; ? = inconclusive; / = not tested or not shown.

SMILES	LGR2 antag	LMP1 NFkB inh	EWS-Fli inh	TROY signal inh	PAX8 reporter	TWEAK-Fn14 inh
COCC(=O)N1[C@@H](CO)[C@@H](c2ccccc2)C12CN(C(=O)c1cccc(F)c1)C2	.	/	.	/	.	/
C[C@@H]1CN([C@@H](C)CO)S(=O)(=O)c2ccc(-c3ccccc3)cc2O[C@H]1CN(C)S(=O)(=O)c1ccccc1F	.	/	.	/	63	/
Cc1ccc(S(=O)(=O)N(C)C[C@H]2Oc3ccc(NC(=O)Nc4cccc5ccccc45)cc3C(=O)N([C@H](C)CO)C[C@@H]2C)cc1	.	/	.	/	.	/
COc1ccccc1-c1ccc2c(c1)[C@@H]1[C@@H](CCN1S(=O)(=O)c1ccccc1F)[C@H](CO)N2	.	/	.	/	81	/
CCC(=O)Nc1nnc(C)s1	/	.	/	/	/	58.3
C=C(CN(C)C)C(=O)c1ccc(C)cc1C	.	.	73	.	85	.
COc1ccc(-c2cc(=O)c3cc(O)ccc3o2)cc1	.	.	.	.	/	.
CC(C)c1cn(CC[C@@H]2CC[C@@H](NC(=O)C3CCCC3)[C@@H](CO)O2)nn1	.	/	.	/	.	/
C[C@@H]1CCCCO[C@@H](CN(C)C(=O)Nc2ccc(F)cc2)[C@@H](C)CN([C@H](C)CO)C(=O)c2cc(NS(=O)(=O)c3ccc(F)cc3)ccc2O1	.	/	.	/	.	/
COc1ccc(S(=O)(=O)N(C)C[C@@H]2Oc3c(NC(=O)C4CCOCC4)cccc3C(=O)N([C@@H](C)CO)C[C@H]2C)cc1	.	/	.	/	/	/
CC(C)=CC(O)C/C(C)=C/COc1ccc2ccc(=O)oc2c1 (stereo not drawn)	/	.	.	.	/	83
COc1ccc(S(=O)(=O)N(C)C[C@@H]2Oc3ccc(NC(=O)CCN4CCOCC4)cc3C(=O)N([C@@H](C)CO)C[C@H]2C)cc1	.	/	.	/	/	/
CNC[C@H]1OCCCC[C@H](C)Oc2ccc(NS(=O)(=O)c3ccc(Cl)cc3)cc2C(=O)N([C@H](C)CO)C[C@@H]1C	.	/	.	/	.	/
CC(C)(C)[S@@](=O)N1Cc2cc(C(=O)NCc3ccc4c(c3)OCO4)nc(-c3cccc(-c4cccnc4)c3)c2[C@H]1CCO	.	/	.	/	.	/
O=C(c1c(F)c(F)c(F)c(F)c1F)N1CCN(c2cccc(C(F)(F)F)c2)CC1	/	.	/	.	67	.
COc1ccc(-n2ncc3c(NCCN4CCOCC4)ncnc32)cc1	/	.	/	53	/	59
Cc1ccc(S(=O)(=O)Nc2ccc3c(c2)CC(=O)N([C@@H](C)CO)C[C@H](C)[C@@H](CN(C)C(=O)Nc2c(C)noc2C)O3)cc1	.	/	.	/	.	/
CCCn1c(C)cc(C(=O)COC(=O)c2ccc[nH]c2=O)c1C	56	48	/	72	.	80
COC(=O)c1ccc(NC(=O)c2ccc[n+]([O-])c2)cc1	.	.	.	.	.	87
COc1cc(/C=N/NC(=O)c2ccc(-c3ccccc3)cc2)cc(OC)c1OC	.	.	/	.	80	.
Cc1noc(C)c1NC(=O)Nc1cccc2c1O[C@H](CN(C)Cc1ccc(C(F)(F)F)cc1)[C@H](C)CN([C@@H](C)CO)C2=O	.	/	.	/	81	/
Oc1ccc(C[C@H]2CNC(=S)N2CC2CCCN2C[C@H](Cc2ccccc2)N2C[C@H](Cc3ccc(O)cc3)N(CC3CCCCCC3)C2=S)cc1 (stereo partly drawn)	.	.	.	.	73	.
Cc1ccc(C)c(S(=O)(=O)N(C(=O)c2ccncc2)c2ccc(OC(=O)c3ccncc3)cc2)c1	95.6	.	.	67.9	.	84.3
COc1cccc(-c2cn3nc4c(nc3n2)CCCC4)c1	/	.	/	.	/	.
O=C(NCc1ccco1)C1CCCN(S(=O)(=O)c2ccc(Br)cc2)C1 (stereo not drawn)	.	.	.	.	131	.
SMILES	LGR2 antag	LMP1 NFkB inh	EWS-Fli inh	TROY signal inh	PAX8 reporter	TWEAK-Fn14 inh
COc1cccc(OCc2cc(/C=N/Nc3ccc(C(=O)O)cc3)ccc2OC)c1	.	.	.	.	.	.
COc1ccc2c(c1)c(CC(=O)OCC(N)=O)c(C)n2C(=O)c1ccc(Cl)cc1	.	.	.	54	.	.
C/C=C/c1ccc([C@@H]2[C@@H](CO)N(C(=O)c3cnccn3)C23CN(C(C)=O)C3)cc1	.	/	.	/	.	/
O=S(=O)(NCC(c1ccccc1)N1CCC(O)CC1)c1ccc(Cl)cc1 (stereo not drawn)	.	.	/	.	.	.
C[C@@H]1CCCCO[C@@H](CN(C)S(=O)(=O)c2ccc(F)cc2)[C@H](C)CN([C@H](C)CO)C(=O)c2cc(NC(=O)Nc3ccc(F)cc3)ccc2O1	.	/	.	/	.	/
C[C@H](NC(=O)C[C@@H]1C[C@@H]2c3cc(NC(=O)CC4CC4)ccc3O[C@@H]2[C@H](CO)O1)c1ccccc1	.	/	.	/	/	/
C[C@@H]1CN([C@@H](C)CO)S(=O)(=O)c2ccc(C#Cc3ccccn3)cc2O[C@@H]1CN(C)CC1CC1	.	/	.	/	/	/
C[C@@H]1CN([C@@H](C)CO)C(=O)CCCn2nncc2CO[C@H]1CN(C)C(=O)Nc1ccc(-c2cccs2)cc1	.	.	.	.	84	.
O=C(NC1CCCC1)N1CCCCN2[C@@H](CO)[C@H](c3ccc(-c4ccccc4)cc3)[C@@H]2C1	.	/	.	/	.	/
COc1ccc(C2CC(=O)c3sc(NC(C)=O)nc3C2)cc1 (stereo not drawn)	.	.	/	62.3	/	72.1
Cc1sc2ncnc(N3CCC(C(=O)Nc4cc(S(C)(=O)=O)ccc4Cl)CC3)c2c1C	.	.	.	.	.	.
Cn1cnc2nc(Cl)nc(Cl)c21	.	.	.	.	80.3	54.3
O=C(CN(Cc1cccs1)C(=O)CNS(=O)(=O)c1ccccc1)NCc1ccco1	/	90	/	.	/	.
O=C1C(=O)c2cccnc2-c2ncccc21	100	/	.	66	107	103
O=C(c1ccc(COc2ccccc2Cl)o1)N1CCCC1	/	47	/	.	/	.
O=C(Nc1nc(-c2ccc(S(=O)(=O)N3CCOCC3)cc2)cs1)c1ccccc1	?	.	.	53	.	85
C[C@@H]1CN([C@H](C)CO)C(=O)c2cc(NC(=O)CCN3CCOCC3)ccc2O[C@@H]1CN(C)Cc1ccc(-c2ccccc2)cc1	.	/	/	/	.	/
CC(C)c1cn([C@H]2C[C@@H]3O[C@@H](CO)CC[C@@H]3O[C@@H]2CCc2ccc(C#CC3CCCCC3)cc2)nn1	/	/	.	/	.	/
C=C1CCC2C(C)(C)[C@H](O)CC[C@@]2(C)[C@@H]1COc1cc(=O)oc2ccccc12 (stereo partly drawn)	/	.	/	.	/	.
COc1cc(-c2cnc3c(NC=O)cc(-c4ccccc4)cn23)cc(OC)c1OC	.	/	59	.	92	.
CO[C@@H]1CN(C)C(=O)c2cc(NC(=O)c3nc4ccccc4s3)ccc2OC[C@H](C)NC[C@H]1C	.	/	.	/	84	/
CC(=O)Oc1cc2c3c(c1)/C(=C1/SC(=S)NC1=O)C(=O)N3C(C)(C)C=C2C	.	.	.	50.4	.	.
CO[C@H](CN(C)C(=O)c1cc(Cl)cc(Cl)c1)[C@@H](C)CN(C(=O)Nc1ccc(F)cc1)[C@@H](C)CO	.	/	.	/	/	/
